Assay outcomes (PubChem)
MITF inh: MITF inhibitors, primary screen, biochemical, AlphaScreen, human. AlphaScreen MITF homodimerization, bead proximity signal. inhibition, % at 2.6 µM. 650,000 tested, 0.91% active; in the data active = inhibition above about 50%;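 also: 0% = vehicle wells with protein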
Target sequence (O75030 whole entry, looked up): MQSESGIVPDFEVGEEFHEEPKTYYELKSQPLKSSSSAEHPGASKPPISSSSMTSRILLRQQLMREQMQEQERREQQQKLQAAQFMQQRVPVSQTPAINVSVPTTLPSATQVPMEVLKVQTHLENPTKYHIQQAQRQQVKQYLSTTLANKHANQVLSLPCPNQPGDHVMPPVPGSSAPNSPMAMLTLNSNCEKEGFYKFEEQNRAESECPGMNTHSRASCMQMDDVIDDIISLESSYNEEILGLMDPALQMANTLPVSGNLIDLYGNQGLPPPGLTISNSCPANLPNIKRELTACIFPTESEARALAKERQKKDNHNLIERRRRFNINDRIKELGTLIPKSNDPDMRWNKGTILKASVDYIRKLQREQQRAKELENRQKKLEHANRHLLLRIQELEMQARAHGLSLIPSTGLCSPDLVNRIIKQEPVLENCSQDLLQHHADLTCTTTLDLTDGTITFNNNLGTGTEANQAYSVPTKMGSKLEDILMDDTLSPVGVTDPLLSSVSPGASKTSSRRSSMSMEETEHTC
GPR151 activ: activators of human GPR151, primary screen, cell-based, PathHunter beta-arrestin, luminescence. G-protein coupled receptor 151 (Homo sapiens), Q8TDV0. PathHunter beta-arrestin GPR151 cells. activation, % at 11.2 µM. 650,000 tested, 1% active; in the data active = activation above about 4.9%;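 also: 0% = median of compound wells and 100% = cells with positive control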
TEAD-YAP block: TEAD-YAP interaction inhibition, primary screen, TEAD-YAP interaction inhibitor project, luminescence, HEK-TIYL cells | TEAD-Gal4/YAP UAS-luciferase luminescence | inhibition, % at 9.12 µM | 640,000 tested, 1.4% active; in the data active = inhibition above about 32%;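 also: 0% = median of test compound wells and 100% = reference inhibitor wells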
FBW7 activator: FBW7 E3 ligase activators, primary screen, biochemical, AlphaScreen, human; AlphaScreen FBW7–phospho-cyclin E peptide binding, activator screen; 650,000 tested, 0.13% active; AID 1259310, 2017; normalized activity (activation), % at 26.1 µM; F-box/WD repeat-containing protein 7 (Homo sapiens), Q969H0; in the data active = normalized activity above about 1.9%;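 also: purified mutant Fbw7 with reduced substrate affinity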
GPR151 conf act: GPR151 activators, triplicate retest, confirmation, cell-based, PathHunter beta-arrestin, luminescence. shares compounds with GPR151 activ. GPR151 PathHunter beta-arrestin cells, 90 min; % of EA-reagent control over plate median. activation, % at 11.2 µM. 6,700 tested, under 10 active. AID 1508609, 2020;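 active = mean percent activation across replicates above the confirmation screen cutoff of 4.91%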
GPR119 ag: GPR119 activators in beta-arrestin cells, counter-screen for GPR151 activator project, cell-based, PathHunter beta-arrestin, luminescence, triplicate | shares compounds with GPR151 activ | 90 min; 0 = compound-well median, 100 = enzyme-acceptor control | activation, % at 11.2 µM | 6,700 tested, 0.3% active;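 active = mean percent activation in the counterscreen above 29.09%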;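 also: counterscreen on off-target GPR119 to flag nonselective hits from the GPR151 activator screen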
* marks the source's active call; other numbers are inactive results; . = no result given; ! = not active in a repeat. Sampled rows, rich in hits. Any-hit rate of the full collection: about 3.5%.

SMILES	MITF inh	GPR151 activ	TEAD-YAP block	FBW7 activator	GPR151 conf act	GPR119 ag
CCN(CC)c1nc(NCCc2ccc(O)cc2)nc(N2CCN(c3ccccn3)CC2)n1	0	0	-2	0	.	.
CC(C)N(Cc1nc(-c2ccccc2)no1)C(=O)CCCN1C(=O)c2ccccc2C1=O	14	11*	9	0	0	-4
COc1ccc(-c2noc(CNC(=O)C(Cl)(Cl)Cl)n2)cc1	-28	8.0*	-28	0	-1	-6
CCCCOc1ccc(OCCCC)c2c1NC1(N2)C(=O)Nc2ccc([N+](=O)[O-])cc21	5	5.1*	-9	0	1	2
Cc1ccc(C(=O)/C=C\N2CCCCC2)cc1	14	5.2*	-6	0	-3	-30
CN(C)CC(O)COC(c1ccccc1)c1ccccc1 (stereo not drawn)	-4	7.7*	7	0	0	-4
CC1=C(C#N)C(=O)NC(=O)/C1=C\c1ccc(-c2cccc(C(=O)OC(C)C)c2)o1	5	5.0*	14	0	-1	8
Cn1c(=O)c2c(nc(NCCOCCO)n2Cc2ccc(Cl)c(Cl)c2)n(C)c1=O	-3	5.2*	-10	0	1	6
COc1cccc(C(=O)NCCOc2ccc(F)cc2)c1	1	-2	-40	0	.	.
C=C(C)c1nc2ccc(-c3ccc4nc(C(=C)C)oc(=O)c4c3)cc2c(=O)o1	18	0	0	0	.	.
CCCc1nnc(SCc2ccc(Br)cc2)n1N	0	8.4*	-8	0	-1	10
FC(F)(F)c1ccc(Cn2cnc3c(NC4CC4)nc(-c4ccc(N5CCOCC5)nc4)nc32)cc1	1	8.0*	0	0	1	-7
CN(CC(=O)Nc1ccccc1F)S(=O)(=O)c1cccc2cnccc12	6	5.4*	37*	0	0	-6
COc1ccccc1OCC(=O)N/N=C/c1ccccc1	6	0	-1	0	.	.
O=C(Cn1cc2c(n1)CCCC2)NCCc1c[nH]c2ccccc12	0	0	-4	0	.	.
CCN1CCN(C2=CC(=[N+]3CCCC3)CC(C)(C)C2)CC1	-8	2	6	0	.	.
CCOCCCNc1c(-c2ccccc2)nc2cnccn12	9	5.6*	6	0	0	5
CC1Oc2ccccc2C=C1C1/C(=C(\O)c2ccccc2)C(=O)C(=O)N1CCCN(C)C (stereo not drawn)	-3	12*	4	0	1	-3
CCc1nc(C(N)=O)c2[nH]c(=O)n(-c3ccccc3Cl)c2n1	6	1	3	0	.	.
C/C(=C\c1ccccc1)CN1CCC(C(=O)NC(C)C)CC1	44	5.1*	10	0	-1	-5
Cc1ccc2c(c1)/C(=C\c1ccc(Br)cc1)c1cc3ccccc3nc1-2	-2	6.1*	5	0	-1	-8
Cc1ccc(N(CC(O)Cn2nc(C)cc2C)S(=O)(=O)c2ccc([N+](=O)[O-])cc2)cc1 (stereo not drawn)	1	4.9*	-10	0	1	2
COc1cc(Cn2cnc3ccccc32)c(OC)cc1Cn1cnc2ccccc21	11	-2	23	1	.	.
Cc1noc(C)c1-c1nc(Nc2ccc(Oc3ccccc3)cc2)c2ncn(CCN3CCCC3=O)c2n1	7	-1	-12	0	.	.
CN1CCN(C(=O)c2ccc(-c3nc(NCCN4CCOCC4)c4ncn(-c5ccsc5)c4n3)cc2)CC1	16	-2	23	0	.	.
CC(=O)c1ccc(OC(C)C)c(CSC(=N)N)c1	13	6.5*	6	1	0	2
Nc1ncnc(N(c2ccccc2)C2CCCCC2)c1[N+](=O)[O-]	16	1	-5	0	.	.
COc1cc(NC(=O)NC(C)C)c2ncccc2c1	8	-2	21	0	.	.
Cc1cc(C)n(CC(O)CN(c2cccc([N+](=O)[O-])c2)S(=O)(=O)c2ccccc2)n1 (stereo not drawn)	11	1	-1	0	.	.
